# IL-1B inflam inh – blocks inflammasome-driven IL-1 beta release. activity change, % at 57.5 µM. actives 4.7% (n = 360,000). THP-1 LPS/ATP IL-1B secretion, AlphaLISA, 16 h; stronger effect = lower value. AID 743279; in the data active means activity change below about -50%; inconclusive means mostly about -30% to -49%
#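 THP-1 cells pretreated 1 hr with compounds (up to 57.5 uM final), then stimulated with LPS (250 ng/mL final) plus ATP (1.25 mM final); secreted IL-1B measured by AlphaLISA after 16 hr, decreased signal indicating inhibition.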
# HT1080 IDH1KD tx – HT-1080 IDH1 knockdown cell toxicity (counter line) | actives 2% (n = 360,000) | Potency, µM (titrated, usually from 46.1 µM), actives largely listed as cytotoxic | HT-1080 IDH1 knockdown viability, ATP luminescence, 48 h
#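 IDH1KD HT-1080 cells, 750/well, RPMI + 5% FBS; compound pinned after 2 h settling; 48 h, 37 °C; CellTiter-Glo luminescence; % activity normalised to DMSO and no-cell wells; curves fitted, classed by r2 and efficacy.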
# HT1080-NT tox – kills 2HG-producing HT-1080-NT fibrosarcoma cells | actives 1.6% (n = 360,000) | Potency, µM (top dose mostly 46.1 µM), most hits filed as cytotoxic | HT-1080-NT fibrosarcoma viability, CellTiter-Glo ATP luminescence, 48 h;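 further: NT is the 2HG producing partner of a matched IDH1 knockdown line; nearly all actives have a fitted effect of over 55% in size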
#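 Read-out is CellTiter-Glo luminescence after 10 minutes at room temperature, following 48 hours' compound treatment of HT-1080-NT cells (750 cells/well, RPMI, 5% FBS, 37 degrees C).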
# TGFb inhibitor – inhibitors of TGF-b signaling; HepG2 CAGA-GFP TGF-b/SMAD3 reporter, GFP fluorescence, 18 h; TGF-beta stimulated, 500 pg/mL final; actives 1.2% (n = 410,000); Potency, µM (highest dose often 46.1 µM), actives largely listed as inhibitors; further: nearly all actives have a fitted effect of over 65% in size
#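 Per well, imaged GFP fluorescence of HEPG2 CAGA-GFP cells gives the signal; cells get compound, then TGF-beta (500 pg/mL final), 18 h at 37 degrees C; %Activity versus -TGF-beta and +DMSO controls.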
# HepG2 tox – counter-screen for TGF-b inhibitors: cytotoxicity in HepG2 cells | Potency, µM (highest dose often 46.1 µM), actives largely listed as cytotoxic | actives 0.76% (n = 410,000) | HepG2 CAGA-GFP viability, ATP luminescence, 18 h
#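 CellTiter-Glo luminescence gave cytotoxicity after 18 hours at 37 degrees C. The cells were HepG2 CAGA-GFP in 1% FBS DMEM, stimulated with 500 pg/mL TGF-beta after compound addition. %Activity was normalised to no-cell wells (complete cell-killing) and DMSO (no toxicity), and curves were fitted and classified.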
# Giardia kill – kills Giardia lamblia; Giardia lamblia trophozoite viability; activity change, % at 7.66 µM, hits read low; actives 0.15% (n = 340,000); AID 540267; in the data active means activity change below about -80%; inconclusive means between about -30% and that limit;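 further: parasites exposed to compound for two days anaerobically before the ATP read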
#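 Luminescence from cellular ATP indicates surviving trophozoites (100 cells/well) following 48 hrs anaerobic compound treatment at 37 deg C; signal develops 15-30 min at room temperature.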
# A number is an active result; i = inactive; ? = inconclusive; nt = not tested or not shown. The list is not random: actives were taken first. Their share in the collection is about 6.5%. Unless noted, the call rests on the fitted dose curve; in most records, active means well fitted curve in the direction sought with a large enough effect; inconclusive means small, poorly fitted or top-dose-only effect, or another doubt; inactive means no such curve, though single readings can be large; an effect the other way counts as inactive or inconclusive.
SMILES,IL-1B inflam inh,HT1080 IDH1KD tx,HT1080-NT tox,TGFb inhibitor,HepG2 tox,Giardia kill
O=c1cc(-c2ccccc2)nc(Sc2ccc([N+](=O)[O-])cc2[N+](=O)[O-])[nH]1,-63,i,i,?,i,i
Cc1ccc(-c2nnc(N3CC(C)OC(C)C3)c3ccccc23)cc1 (stereo unspecified),-75,i,i,i,i,i
CN1C/C(=C/c2cccnc2)C(=O)/C(=C/c2cccnc2)C1,-102,?,?,2.8µM,i,i
CC(=O)Nc1ccc(-c2ccnc3c2CC(C(=O)Nc2cccnc2)O3)cc1 (stereo unspecified),i,13µM,13µM,i,i,nt
O=c1c2sc3ccccc3c2n(Cc2cccc(Cl)c2)c(=O)n1Cc1ccco1,nt,nt,nt,i,i,nt
COC(=O)C1=CN(c2ccc(F)cc2)C(N)=C(C#N)C1c1cccc(F)c1 (stereo unspecified),i,23µM,?,nt,nt,nt
Nn1cnnc1N/N=C/c1ccc(F)cc1,i,?,?,?,i,i
O=C1/C(=C/c2ccco2)SC(=S)N1CCC(=O)N1CCCCC1CCO (stereo unspecified),-76,i,i,?,i,i
Cc1ccc(C)c(C(=O)CN2C(=O)NC3(CCc4ccccc43)C2=O)c1 (stereo unspecified),i,i,i,i,i,i
CCCSCCCNC(=O)c1cc2c(s1)CS(=O)(=O)C2,i,i,i,i,i,i
CSCCC(C(=O)Nc1c(C)cccc1C)n1c(COc2ccc(C)cc2)nc2ccccc21 (stereo unspecified),-58,?,i,nt,nt,nt
COc1ccc(NC(=O)CSc2cc(C)ccc2C)cn1,i,i,i,i,i,i
COc1ccc(NC(=O)CC2C(=O)N(c3ccc(F)cc3)C(=O)N2Cc2cccnc2)cc1 (stereo unspecified),nt,nt,nt,i,i,nt
O=C(Nc1nc(-c2cccc([N+](=O)[O-])c2)cs1)C(c1ccccc1)c1ccccc1,-72,i,i,?,i,i
CCCCNC(=O)C(C#N)c1nc2ccccc2nc1N1CCN(c2ccccc2F)CC1 (stereo unspecified),i,i,i,i,i,i
COc1ccc(CCNC(=O)CCc2ccsc2)cc1OC,i,i,i,i,i,i
COc1cc(NC(=O)c2cccs2)c(OC)cc1NC(=O)Cc1ccccc1,-54,i,i,i,i,i
CCCC[C@@H]1Cc2[nH][nH]c(=O)c2[C@H](c2ccc3ccccc3c2)O1,i,23.1µM,i,nt,nt,nt
O=C(NCC(c1ccco1)N1CCCCC1)c1cccnc1 (stereo unspecified),i,i,i,i,i,i
COc1cccc(CNc2nc(NCC3CC3)nc3ccsc23)c1OC,-101,12µM,23µM,?,i,nt
O=C1CCCCc2sc(Br)c([N+](=O)[O-])c2N1,-105.2,?,?,i,i,i
CCOC(=O)c1c(-n2c(C)cc(C=O)c2C)sc2c1CCCC2,-56,?,i,i,i,i
COc1ccc(N(C(=O)c2ccccc2C)S(=O)(=O)c2cccs2)cc1,i,0.92µM,0.92µM,i,i,i
CCCCN(C(=O)c1ccccc1OCc1ccc(F)cc1)c1c(N)n(CC(C)C)c(=O)[nH]c1=O,i,i,i,i,i,i
COc1ccc(-c2cc(-c3ccc(OC)cc3)[nH]n2)cc1,i,?,i,i,i,i
SMILES,IL-1B inflam inh,HT1080 IDH1KD tx,HT1080-NT tox,TGFb inhibitor,HepG2 tox,Giardia kill
O=C(Cn1cnc2ccccc2c1=O)N1CCN(c2ccccc2)CC1,i,i,i,i,i,i
COc1ccc([N+](=O)[O-])cc1NC(=O)COC(=O)c1ccccc1C(=O)c1ccccc1,-51.8,i,i,i,i,i
Cc1nnnn1/C(=C\c1ccccc1)C(=O)OCC(=O)Nc1ccc(Cl)cc1F,-111,?,?,i,i,i
Fc1ccc(CSc2nc3ccccc3[nH]2)c2ccccc12,i,?,?,?,i,i
N/C(=N\NS(=O)(=O)c1ccccc1C(F)(F)F)c1ccccn1,i,i,i,i,i,i
O=c1cc(-c2ccc(O)cc2)oc2ccc3ccccc3c12,i,?,?,?,i,?
C/C(=N\NC(=S)NCCc1ccccc1)c1ccc(C#N)cc1,i,7.1µM,6.3µM,i,i,i
COc1cc2c(cc1OC)-c1nncn1C(C)(C)C2,i,i,i,i,i,i
CC(C)N1C(=O)S/C(=C/c2ccc(Sc3nc4ccccc4[nH]3)o2)C1=O,-79.0,?,i,20µM,i,i
CCc1nc2c(OCc3ccc(F)cc3)cccn2c1N(C)C(=O)c1ccco1,i,i,i,i,i,nt
COc1cc2c(c(O)c1OC)C(=O)C(OC)CCC2 (stereo unspecified),i,i,i,i,i,i
Clc1ccc(Nc2ncnc3c2cnn3-c2ccccc2)cc1,-53.2,i,i,?,i,i
Cc1nnc(N/N=C/c2ccc(Br)cc2)n1N,i,23.1µM,?,?,15.8µM,?
COc1ccccc1C(NC(=O)C1CCN(CCOc2ccc3ccccc3c2)CC1)c1ccccn1 (stereo unspecified),?,18.4µM,18.4µM,14.1µM,i,nt
Cc1ccc(-c2cc3nc(-c4ccc(Br)cc4)cc(N)n3n2)cc1,i,?,?,?,i,i
O=C(COc1ncnc2sccc12)NC1CCCCC1,i,i,i,i,i,i
CCN(C(=O)COC(=O)/C=C/c1ccco1)c1c(N)n(Cc2ccccc2)c(=O)[nH]c1=O,i,i,i,i,i,i
CCOc1ccc(C(=O)CC(C(=O)O)N2CCCCC2)cc1 (stereo unspecified),-57,?,?,?,i,i
COC1(OC)C(/C=C/c2ccc(C)cc2)C(C#N)(C#N)C1(OC)OC (stereo unspecified),-120.0,?,?,?,i,i
COc1ccccc1CNc1nc(Nc2ccc(C)cc2C)c2sccc2n1,?,23µM,21µM,?,i,nt
CCN(CC)CCCNC(=O)C1c2ccccc2Oc2ccccc21,i,i,i,i,i,i
O=C(CSc1nnc(-c2cccs2)n1Cc1ccccc1)NCc1ccc2c(c1)OCO2,-61,i,i,i,i,i
